# High-throughput results as filed in PubChem BioAssay.
# CYP2C19 inh: human CYP2C19 inhibition; P33261; CYP2C19 Supersomes, luciferin-H EGE luminescence, 30 min; inhibition, % at 5 µM; hit rate 21% among 96,000; AID 778;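 active means CYP2C19 inhibition above a set limit at 5 µM in the primary screen, cut at about 50% in these data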
# Target sequence (P33261 whole entry, looked up): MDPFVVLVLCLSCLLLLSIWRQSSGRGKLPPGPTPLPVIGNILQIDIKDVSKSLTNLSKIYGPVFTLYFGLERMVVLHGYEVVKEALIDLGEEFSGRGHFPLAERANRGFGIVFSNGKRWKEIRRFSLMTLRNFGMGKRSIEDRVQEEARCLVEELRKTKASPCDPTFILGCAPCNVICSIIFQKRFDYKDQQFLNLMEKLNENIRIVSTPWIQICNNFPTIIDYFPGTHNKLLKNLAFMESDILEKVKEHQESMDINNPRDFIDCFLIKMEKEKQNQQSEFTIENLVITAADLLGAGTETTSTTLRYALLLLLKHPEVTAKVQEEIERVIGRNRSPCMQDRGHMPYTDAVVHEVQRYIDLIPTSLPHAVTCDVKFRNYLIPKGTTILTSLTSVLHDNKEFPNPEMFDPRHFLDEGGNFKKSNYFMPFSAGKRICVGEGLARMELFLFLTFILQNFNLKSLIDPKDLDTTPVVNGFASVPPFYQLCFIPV
# CD11b adhes enh: CD11b/CD18-fibrinogen binding enhancement; K562 CD11b/CD18 adhesion to fibrinogen, ATPlite luminescence; activation, % at 10 µM; hit rate 0.07% among 93,000;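 active means 10 µM primary screen giving 50% or more activity, confirmed by 40% or more on retest at that dose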
# CD11b adhes inh: inhibitors of human CD11b/CD18 binding to fibrinogen. P05107+P11215. hit rate 0.54% among 93,000. inhibition, % at 10 µM. K562 CD11b/CD18 adhesion to fibrinogen, ATPlite luminescence; Mn2+ added to activate the integrin;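 active means primary inhibition of 50% or more at 10 µM, then 40% or more on retest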
# CYP2C9 inh: inhibitors of human CYP2C9; P11712; CYP2C9 Supersomes, luciferin-H conversion, luminescence; inhibition, % at 5 µM; hit rate 20% among 96,000; AID 777;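 active means blocking of liver enzyme CYP2C9 beyond about 50% at 5 µM, limit read from the data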
# CYP2C19 act: cytochrome P450 2C19 (human) activation | activation factor at 5 µM | 96,000 tested, under 10 active | AID 1025 | recombinant CYP2C19, luciferin-H EGE luminescence; hits give high values; 0 = fully inhibited enzyme, 1 = untreated enzyme | P33261;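 active means activation factor of at least 2 at 5 µM in the primary screen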
# CYP2C9 activ: activators of human CYP2C9. recombinant CYP2C9, luciferin-H conversion, luminescence; hits give high values; factor 1 = untreated enzyme, 0 = blocked. activation factor at 5 µM. hit rate 1.4% among 96,000;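 active means activation factor of 2 or more for CYP2C9 at a 5 µM dose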
# Numbers stand for hits; - = inactive; . = no result shown. Shown are actives, neighbours in structure and some others; about 28% of the full set was active somewhere.
SMILES,CYP2C19 inh,CD11b adhes enh,CD11b adhes inh,CYP2C9 inh,CYP2C19 act,CYP2C9 activ
COc1ccccc1NC(=O)C1=C(C)N(c2ccccc2)C(=S)NC1c1cccc(C(F)(F)F)c1 (stereo not drawn),92,-,-,96,-,-
CCN(CC)S(=O)(=O)c1ccc(-n2cnnn2)c(C)c1,-,-,-,-,-,-
CC(=O)Nc1cccc(NC(=O)C2CC(=O)N(c3ccc(C)cc3)C2)c1 (stereo not drawn),72.4,-,-,68.4,-,-
N#CC1(c2ccccc2)CCCN1C(=O)c1ccc(Br)o1 (stereo not drawn),-,-,-,-,-,-
Cc1cccc(Nc2nc(N)nc(CN3CCN(c4ccccc4)CC3)n2)c1,53,-,-,67,-,-
Cc1ccc(OC(=O)c2oc3ccc(F)cc3c2C)c(C)c1,-,-,-,-,-,-
COc1ccc(Cl)cc1NC(=O)CSc1nc(N2CCCCC2)nc(N2CCCCC2)n1,-,-,-,84.5,-,-
O=C(NCc1ccccn1)c1cn(Cc2ccccc2)nn1,-,-,-,-,-,-
Cc1c(Br)cc(C(=O)N2CCN(CCO)CC2)c(C)c1C,-,-,-,-,-,-
C=C(Cl)COc1cc(C)cc2oc(=O)cc(CC)c12,-,-,-,52,-,-
CCOc1cc(/C=N/NC(=O)COc2cccc(C)c2)ccc1OC(=O)c1cccs1,-,.,.,58.7,-,-
Cc1[nH]c2ccccc2c1/C=C(\C#N)C(=O)NC(C)c1ccccc1 (stereo not drawn),-,-,-,-,-,2.1
COc1ccc(NC(=O)COc2ccccc2)c(OC)c1,92,-,-,84,-,-
CC(=O)N(CCc1ccccc1C)Cc1cc2cc3c(cc2[nH]c1=O)OCO3,75,-,-,54,-,-
CCCCC(c1nnnn1C1CCCC1)N1CCN(C2CCCC2)CC1 (stereo not drawn),-,-,-,-,-,-
Cc1ccc(/C=N/N2CCN(Cc3cccc4ccccc34)CC2)o1,-,-,-,-,-,-
COc1ccc(C2=NOC(C(=O)NCCCn3ccnc3)C2)cc1 (stereo not drawn),84.1,-,-,84.5,-,-
Cc1ccnc(NC(=O)Nc2ccc(F)cc2)c1,-,-,-,-,-,-
COc1ccc(CCC(=O)Nc2ccc(-c3noc(-c4ccc(OC)c(OC)c4)n3)cc2)cc1,-,-,-,69,-,-
CS(=O)(=O)N(CCc1ccccc1)CC(=O)N1CCN(Cc2ccc3c(c2)OCO3)CC1,-,-,-,-,-,-
CCOC(=O)c1sc(N)nc1C(C)C,52,-,-,-,-,-
CC(CC(=O)Nc1ccncc1)c1ccccc1 (stereo not drawn),98.0,-,-,95.6,-,-
CCCc1nc(N)sc1C(=O)OCC,55,-,-,-,-,-
O=C(NCCc1ccc(Cl)cc1)C1CCC(=O)N1C1CCCC1 (stereo not drawn),-,.,.,-,-,2.3
O=C(c1cccnc1)N1C2C=CC(C2)C1(C(F)(F)F)C(F)(F)F (stereo not drawn),-,-,-,-,-,-
SMILES,CYP2C19 inh,CD11b adhes enh,CD11b adhes inh,CYP2C9 inh,CYP2C19 act,CYP2C9 activ
CCOc1cc(-c2nc(-c3ccc(C)nc3OC)no2)cc(OCC)c1OCC,97,-,-,76,-,-
CCOC(=O)C(Sc1n[nH]c(N)n1)c1ccccc1 (stereo not drawn),-,-,-,-,-,-
Clc1ccc(Oc2nnnn2-c2ccccc2)cc1,73,-,-,-,-,-
CCC(=O)Nc1cccc(NC(=O)c2ccc(Br)cc2)c1,.,-,-,.,.,.
Cc1c(CCO)c(=O)n(-c2ccccc2)n1S(=O)(=O)c1ccc(Cl)cc1,69.9,-,-,-,-,-
CC1(C)Cc2c(C#N)c(NCCCO)nc(-c3ccccc3)c2CO1,-,-,-,61,-,-
Cc1cc(C)c(S(C)(=O)=O)c(Oc2ccccc2C)n1,-,.,.,-,-,-
CC1CCC(NC(=O)c2ccc(S(C)(=O)=O)cc2)CC1 (stereo not drawn),.,-,-,.,.,.
O=C(NCC1COCCO1)C1CCN(S(=O)(=O)c2ccccc2)CC1 (stereo not drawn),-,-,-,-,-,-
O=C(c1ccncc1)N1C2C=CC(C2)C1(C(F)(F)F)C(F)(F)F (stereo not drawn),-,-,-,61,-,-
Cc1ccc2nc(SCC(=O)c3cc(C)n(C)c3C)[nH]c2c1,-,-,-,57,-,-
NC(=O)CC1NC(=O)c2ccccc21 (stereo not drawn),-,-,-,-,-,-
CC(C)(C)Nc1nc2nonc2nc1NC(C)(C)C,-,-,-,-,-,-
Cn1c(=O)c2c(SCc3ccccn3)nc(C3CC3)nc2n(C)c1=O,-,-,-,-,-,-
Cc1ccc(NC(=O)Nc2ccc(F)cc2)nc1,57,-,-,-,-,-
COc1ccccc1NC(=O)C(C)NS(=O)(=O)c1ccc(F)cc1 (stereo not drawn),53,-,-,-,-,3
Cc1cc(NC(=O)CCCC(=O)NCc2cccs2)no1,-,-,-,-,-,-
Cc1nc(=O)c(-c2ccccc2)c(C)n1-c1ccc(O)c(C(=O)O)c1,-,-,-,-,-,-
COn1c2c(c3c4nonc4ccc31)CCCC2,-,-,-,-,-,-
COC(=O)c1ccc(C(=O)OC)c(NC(=O)COC(=O)C2CC2C)c1 (stereo not drawn),78,-,-,80,-,-
COC(=O)c1cc2c(cc1Cl)SC(=NCCCN1CCOCC1)NS2(=O)=O,-,-,-,-,-,-
Cc1cc(C)n(-c2ccc(C(=O)Nc3cc(S(=O)(=O)N(C)C)ccc3Cl)cc2)n1,.,-,-,.,.,.
CN(CC(=O)NCc1cccs1)S(=O)(=O)c1cccc2cccnc12,-,-,-,-,-,2.4
O=C(N/N=C/c1c[nH]c2ccccc12)c1ccn(Cc2ccc(Cl)cc2)n1,65,.,.,-,-,-
O=S(=O)(c1ccc(N2CCCC2c2nc3ccccc3s2)nc1)N1CCOCC1 (stereo not drawn),88.6,-,-,86.4,-,-
O=c1[nH]c(CN2CCN(Cc3ccc4c(c3)OCO4)CC2)nc2sc3c(c12)CCC3,-,-,-,-,-,-
CCc1cc2cc(C(=O)N3CCN(c4ccccc4)CC3)sc2s1,-,-,-,63,-,-
Nc1c(-c2ccc(Cl)cc2)cnn1C1CCS(=O)(=O)C1 (stereo not drawn),-,-,-,-,-,-
CCOc1ccc(-c2[nH]nc3c2C(c2ccc4c(c2)OCO4)C(C#N)=C(N)O3)cc1OC (stereo not drawn),-,-,-,-,-,-
